Assay outcomes (PubChem)
HT1080 IDH1KD tx = kills HT-1080 cells with IDH1 knockdown; 360,000 tested, 2% active; Potency, µM (titrated, usually from 46.1 µM), for the others: at the top dose activity, negative = toxicity, hits mostly cytotoxic; HT-1080 IDH1 knockdown viability, ATP luminescence, 48 h;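 further: potency means the concentration at half of the fitted maximal effect; 0% = DMSO wells and -100% = cell-free medium wells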
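HT-1080-IDH1KD cells (IDH1 knocked down), 750/well in RPMI with 5% FBS, treated with compound 48 h at 37 degrees C. Viability by CellTiter-Glo luminescence, normalised to DMSO and no-cell wells; concentration-response curves classed.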
TGFb inhibitor = blocks TGF-b signaling; HepG2 CAGA-GFP TGF-b/SMAD3 reporter, GFP fluorescence, 18 h; TGF-beta stimulated, 500 pg/mL final; Potency, µM (titrated, usually from 46.1 µM), inactives show at the highest dose activity, negative = inhibition, usual class: inhibitors; 410,000 tested, 1.2% active; further: potency means the concentration at half of the fitted maximal effect; on the % scale 0 is the no-effect control and ±100 the full control effect; nearly all actives have a fitted effect of over 65% in size
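HEPG2 CAGA-GFP, 1000 cells/well; 2 h settle, 37 C; cpd via pin tool; TGF-b 500 pg/mL final; 18 h, 37 C; GFP imaging ex488/em500-530; %Activity normalised to -TGF-b and +DMSO controls; CRC fit, curve class.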
HepG2 tox = HepG2 cytotoxicity, counter-screen for TGF-b inhibitors; HepG2 CAGA-GFP viability, ATP luminescence, 18 h; Potency, µM (doses to about 46.1 µM), without a hit: top-dose activity change, negative = cytotoxicity, hits mostly cytotoxic; 410,000 tested, 0.76% active; AID 588856; further: potency means the concentration at half of the fitted maximal effect
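HepG2 CAGA-GFP cells (1000/well, DMEM with 1% FBS) received compound, then TGF-beta at 500 pg/mL final, and were incubated 18 hours at 37 degrees C. Viability was read by CellTiter-Glo luminescence. Media-only wells were set as complete cell-killing and DMSO as no toxicity.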
HT1080-NT tox = kills 2HG-producing HT-1080-NT fibrosarcoma cells | HT-1080-NT fibrosarcoma viability, CellTiter-Glo ATP luminescence, 48 h | Potency, µM (series often up to 46.1 µM), without a hit: top-dose activity, negative = less viability, usual class: cytotoxic | 360,000 tested, 1.6% active | AID 686970;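 further: NT is the 2HG producing partner of a matched IDH1 knockdown line; potency means the concentration at half of the fitted maximal effect; 0% = DMSO-treated cells and -100% = media-only wells without cells; nearly all actives have a fitted effect of over 55% in size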
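Viability by CellTiter-Glo luminescence after 48 h compound exposure at 37C of HT-1080-NT cells (750/well, RPMI, 5% FBS). % activity scaled between DMSO wells and medium-only wells, then curve-fitted and categorized by curve class.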
Giardia kill = kills Giardia lamblia | Giardia lamblia trophozoite viability | activity change, % at 7.66 µM, hits read low | 340,000 tested, 0.15% active | AID 540267; in the data active means activity change below about -80%; inconclusive means between about -30% and that limit;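 further: parasites exposed to compound for two days anaerobically before the ATP read; on the % scale 0 is the no-effect control and ±100 the full control effect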
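Luminescence from cellular ATP indicates surviving trophozoites (100 cells/well) following 48 hrs anaerobic compound treatment at 37 deg C; signal develops 15-30 min at room temperature.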
IL-1B inflam inh = blocks inflammasome-driven IL-1 beta release; 360,000 tested, 4.7% active; activity change, % at 57.5 µM; THP-1 LPS/ATP IL-1B secretion, AlphaLISA, 16 h; hits give low values; in the data active means activity change below about -50%; inconclusive means mostly about -30% to -49%; further: on the % scale 0 is the no-effect control and ±100 the full control effect
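Secreted IL-1B measured by AlphaLISA bead assay after 16 h compound exposure of THP-1 cells; compounds (final up to 57.5 uM) added 1 h before LPS (250 ng/mL) and ATP (1.25 mM) stimulation; lower signal means less secretion.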
Active calls of the source: *; ! = not confirmed by another sample. Most compounds without a hit are left out; they make up all but 6.5% or so of the library. Unless noted, the call rests on the fitted dose curve; in most records, active means well fitted curve in the direction sought with a large enough effect; inconclusive means small, poorly fitted or top-dose-only effect, or another doubt; inactive means no such curve, though single readings can be large; an effect the other way counts as inactive or inconclusive.

Results for CON(C)C(=O)/C=C/CCCCNC(=O)OC(C)(C)C ?
HT1080 IDH1KD tx: -5%; TGFb inhibitor: 28%; HepG2 tox: -6%; HT1080-NT tox: -6%; Giardia kill: 30; IL-1B inflam inh: 14

Results for Cc1cc(Nc2ccc3c(c2)OCCO3)c2cccc(C)c2n1 ?
HT1080 IDH1KD tx: inconclusive; TGFb inhibitor: -25%; HepG2 tox: 0%; HT1080-NT tox: inconclusive; Giardia kill: 2; IL-1B inflam inh: -94*

Results for COc1ccc(C2/C(=C(/O)c3ccc(F)cc3)C(=O)C(=O)N2c2ccccn2)cc1OC (stereo not given) ?
HT1080 IDH1KD tx: 4%; TGFb inhibitor: -1%; HepG2 tox: 0%; HT1080-NT tox: 7%; Giardia kill: 21; IL-1B inflam inh: -4

Results for CC1=NN(c2ccccc2)C(=O)C1N=Nc1ccc(N)cc1 (stereo not given) ?
HT1080 IDH1KD tx: 23µM*; TGFb inhibitor: -21%; HepG2 tox: -41%; HT1080-NT tox: -17%; Giardia kill: -16; IL-1B inflam inh: 0

How did O=C(c1ccccc1-c1ccccc1)N1CCN(c2ccccn2)CC1 do in these assays?
HT1080 IDH1KD tx: 6.5µM*; TGFb inhibitor: -26%; HepG2 tox: -47%; HT1080-NT tox: 5.8µM*; Giardia kill: 2; IL-1B inflam inh: 0

What do the screens show for `COc1ccc(Nc2nc(NCc3ccco3)nc(N3CCOCC3)n2)cc1`?
HT1080 IDH1KD tx: -11%; TGFb inhibitor: 21%; HepG2 tox: -12%; HT1080-NT tox: -13%; Giardia kill: -7; IL-1B inflam inh: -57*

What do the screens show for `Cc1nc(NCCCn2ccnc2)c2ccccc2n1`?
HT1080 IDH1KD tx: 7%; TGFb inhibitor: 8%; HepG2 tox: -3%; HT1080-NT tox: 6%; Giardia kill: -8; IL-1B inflam inh: 20

What do the screens show for `CC(C)Oc1ccc(F)cc1-c1cc(C(=O)Nc2ccccc2)[nH]n1`?
HT1080 IDH1KD tx: 25%; TGFb inhibitor: 3%; HepG2 tox: 4%; HT1080-NT tox: 5%; IL-1B inflam inh: -69*

What do the screens show for `CCCc1ccc(C(=O)NNc2ccccc2F)cc1`?
HT1080 IDH1KD tx: 6.5µM*; TGFb inhibitor: -6%; HepG2 tox: -9%; HT1080-NT tox: inconclusive; Giardia kill: 7; IL-1B inflam inh: 2

How did Cc1ccc(NC(=O)CN2Cc3ccccc3C2=O)c(C)c1 do in these assays?
TGFb inhibitor: 30%; HepG2 tox: 8%

Results for CC(C)CC1Nc2ncnc(N3CCN(c4ccccn4)CC3)c2N(Cc2ccc(Cl)cc2)C1=O (stereo not given) ?
HT1080 IDH1KD tx: inconclusive; TGFb inhibitor: inconclusive; HepG2 tox: -3%; HT1080-NT tox: inconclusive; Giardia kill: -26; IL-1B inflam inh: -70*!

What do the screens show for `Oc1c(CN2CCCCC2)cc(COCc2ccccc2)c2cccnc12`?
HT1080 IDH1KD tx: 2.9µM*; TGFb inhibitor: inconclusive; HepG2 tox: -93%; HT1080-NT tox: 7.3µM*; Giardia kill: -17; IL-1B inflam inh: -105*

What do the screens show for `Cc1cccn2c(=O)c(C=O)c(N3CCCCC3)nc12`?
HT1080 IDH1KD tx: 0%; TGFb inhibitor: 0%; HepG2 tox: -8%; HT1080-NT tox: 3%; Giardia kill: 29; IL-1B inflam inh: -5

What do the screens show for `O=C(NCC1CCN(c2ccc(S(=O)(=O)N3CCOCC3)cc2)CC1)c1cccc(Cl)c1`?
HT1080 IDH1KD tx: -23%; TGFb inhibitor: -16%; HepG2 tox: -4%; HT1080-NT tox: -5%; Giardia kill: 14; IL-1B inflam inh: -13

Results for Cc1ccc(C(=O)CSc2nc(C(C)C)nc3ccccc23)cc1 ?
HT1080 IDH1KD tx: 7%; TGFb inhibitor: -4%; HepG2 tox: 3%; HT1080-NT tox: 25%; Giardia kill: 21; IL-1B inflam inh: -18
